DAX1 inh-1: DAX1 (NR0B1) inhibitors on StAR promoter, primary screen, cell-based, luminescence, SF-1 (NR5A1), full-length DAX-1 | 370,000 compounds, 1.1% hits | HEK293T StAR-luciferase reporter, SF-1/DAX-1 repression relief | inhibition, % at 6.8 µM;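 active means inhibition above the mean over all tested compounds plus 3 SD, cut at about 3.6% in these data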;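 further: 0% = DAX-1 cells with DMSO and 100% = cells lacking DAX-1 with DMSO; higher inhibition means more luminescence from relief of DAX-1 repression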
hgDAF-12 ag: H. glycines DAF-12 receptor agonists, primary screen, cell-based, luminescence, HEK293, GAL4 fusion, UAS-luciferase | activation, % at 6.8 µM | Nuclear hormone receptor DAF-12 (Heterodera glycines), GAL4 fusion | 370,000 compounds, 1.8% hits | HEK293 GAL4-hgDAF12 UAS-luciferase reporter, agonist luminescence; normalized to butyrate control;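 active means activation above a cutoff set at the mean of all screened compounds plus 3 SD, cut at about 10% in these data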;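 further: 0% = DMSO wells and 100% = sodium butyrate wells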
hcDAF-12 act: H. contortus DAF-12 nuclear receptor activators, primary screen, cell-based, luminescence, HEK293, lit1-tk-luc reporter. HEK293 hcDAF-12 lit1-tk-luc reporter; 0% DMSO, 100% Δ7-dafachronic acid. activation, % at 6.8 µM. 370,000 compounds, 1.4% hits;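 active means activation above the mean of all tested compounds plus 3 SD, cut at about 5.5% in these data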;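 further: 100% = response to 3 µM Δ7-dafachronic acid high control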
DAX1 inh-2: DAX1 (NR0B1) inhibitors, primary screen, cell-based, HEK293, Gal4-DAX1, luciferase luminescence; Nuclear receptor subfamily 0 group B member 1 (Homo sapiens), P51843; HEK293 Gal4-DAX1 luciferase reporter; inhibition, % at 6.75 µM; 340,000 compounds, 0.99% hits; AID 504766, 2011;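 active means inhibition above the mean over all tested compounds plus 3 SD, cut at about 4.2% in these data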;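 further: 0% = DAX1-transfected cells with DMSO and 100% = empty-vector control cells with DMSO; inhibition shows as a rise in luminescence from relieved DAX1 repression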
ssDAF-12 act: S. stercoralis DAF-12 nuclear receptor activators, primary screen, cell-based, luminescence, HEK293, GRIP1 co-expression, lit1-tk-luc | AID 652126, 2013 | activation, % at 6.8 µM | 370,000 compounds, 1% hits | HEK293 ssDAF-12/GRIP1 lit1-tk-luc reporter; % of 3 µM dafachronic acid response | Nuclear hormone receptor DAF-12 (Strongyloides stercoralis);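 active means activation above the mean over all tested compounds plus 3 SD, cut at about 0.9% in these data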;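 further: 0% = DMSO-only wells and 100% = 3 µM delta7-dafachronic acid wells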
AHR act: AHR activators, primary screen, cell-based, luminescence, luciferase reporter, human; activation, % at 5 µM; 320,000 compounds, 2.5% hits; AHR-responsive luciferase reporter cells; in the data active means activation above about 47%;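 further: 0% = vehicle wells and 100% = reference agonist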
DAX1 inh confirm: DAX1 (NR0B1) inhibitors relieving SF-1 repression, confirmation, cell-based, luminescence, HEK293T, full-length DAX-1, SF-1 activated StAR promoter. shares compounds with DAX1 inh-1. HEK293T StAR-promoter luciferase reporter, SF-1/DAX-1 repression. inhibition, % at 6.8 µM. 2,400 compounds, 87% hits;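 active means inhibition above the average of every tested compound plus 3 SD, cut at about 3.8% in these data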;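 further: 0% = DAX-1 cells with DMSO and 100% = no DAX-1 control cells with DMSO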
Target sequence (P51843 whole entry, looked up): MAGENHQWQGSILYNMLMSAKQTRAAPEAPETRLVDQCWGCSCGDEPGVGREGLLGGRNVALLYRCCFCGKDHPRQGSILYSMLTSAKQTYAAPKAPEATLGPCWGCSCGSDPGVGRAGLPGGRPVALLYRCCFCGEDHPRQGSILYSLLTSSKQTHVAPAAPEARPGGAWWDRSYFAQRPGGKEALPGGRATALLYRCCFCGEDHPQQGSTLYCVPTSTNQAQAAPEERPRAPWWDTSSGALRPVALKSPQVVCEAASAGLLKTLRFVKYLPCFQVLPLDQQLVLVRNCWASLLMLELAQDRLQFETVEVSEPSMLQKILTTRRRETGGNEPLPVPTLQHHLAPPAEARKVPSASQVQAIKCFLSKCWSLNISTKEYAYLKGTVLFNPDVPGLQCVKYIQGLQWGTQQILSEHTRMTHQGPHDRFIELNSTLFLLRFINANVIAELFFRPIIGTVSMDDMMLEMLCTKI
SF1 mutant ctr: StAR reporter signal changes without DAX1, counter-screen for DAX1 inhibitor project, cell-based, luminescence, AF-2 mutant SF-1, transactivation. 2,400 compounds, 78% hits. inhibition, % at 6.8 µM. shares compounds with DAX1 inh-1. HEK293 StAR-luciferase, SF-1 AF2 mutant;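 active means inhibition above the mean of all tested compounds plus 3 SD, cut at about 3% in these data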;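 further: 0% = DAX-1 transfected cells with DMSO and 100% = cells without DAX-1 with DMSO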
LXR ag: LXR agonists, Gal4 luciferase reporter, confirmation, counter-screen for hcDAF-12 agonist project, cell-based, luminescence, HEK293, H. contortus campaign | shares compounds with hcDAF-12 act | HEK293 Gal4-LXR tk-luc reporter, 24 h; normalized: DMSO 0%, positive control 100% | activation, % at 6.8 µM | 3,400 tested, under 10 active | AID 743027, 2013;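 active means mean percent activation of the reporter above a cutoff set as the average over tested compounds plus their standard deviation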
hcDAF12 ag: H. contortus DAF-12 receptor agonists, confirmation, cell-based, luminescence, HEK293, lit1-tk-luc, triplicate. activation, % at 6.8 µM. AID 743032, 2013. HEK293 hcDAF-12 lit1-tk-luc reporter; % of Δ7-dafachronic acid response. 3,400 compounds, 61% hits. shares compounds with hcDAF-12 act;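 active means mean activation across triplicate tests above the threshold derived from the earlier primary screen, cut at about 5.5% in these data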;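 further: 0% = DMSO only wells and 100% = 3 µM Δ7-dafachronic acid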
* = called active by the depositor; . = no result given. Only some compounds are listed: those with a hit (about 5.7% of all), similar ones and a draw of the others.

SMILES	DAX1 inh-1	hgDAF-12 ag	hcDAF-12 act	DAX1 inh-2	ssDAF-12 act	AHR act	DAX1 inh confirm	SF1 mutant ctr	LXR ag	hcDAF12 ag
CCOC(=O)Cc1ccc(Nc2nc(NCc3ccccc3)nc3ccsc23)cc1	-3	-5	-3	.	-1	.	.	.	.	.
O=C(c1ccc2oc(CCc3ccccc3)nc2c1)N1CCC(O)CC1	8.1*	11*	8.2*	1	0	4	13*	4.9*	1	6.9*
Cc1ccc(S(=O)(=O)Nc2cccc(C(=O)NCC3(N4CCCCC4)CCCCC3)c2)cc1F	6.2*	-1	1	0	-1	0	4.6*	3.8*	.	.
O=c1cc(-c2ccccc2)oc2ccc3ccccc3c12	4.6*	5	8.7*	-5	1	.	0	-4	1	9.8*
O=S(=O)(NCCCc1ccccc1)c1ccc(Cl)cc1	0	-3	1	-1	-1	1	.	.	.	.
O=C(NC1=NCCS1)c1cc2ccccc2o1	5.3*	11*	7.0*	-1	1	23	11*	7.2*	1	6.2*
COc1ccc(/C=N\NC(=O)c2sccc2C)cc1Cn1nc(C)cc1C	9.9*	11*	7.2*	3	1.2*	57*	1	-4	0	4
CC(C)(C)c1csc(NC(=O)Cc2ccc(S(=O)(=O)N3CCOCC3)s2)n1	-6	-2	-2	-2	-1	3	.	.	.	.
O=c1[nH]c(=O)n([C@H]2C[C@H](O)[C@@H](CO)O2)cc1Br	13*	38*	8.8*	1	-1	-1	14*	5.5*	0	12*
N#Cc1cccc(NCC(=O)Nc2ccc3c(c2)OCCO3)c1	5.2*	13*	7.8*	1	1.4*	8	11*	4.1*	2	7.6*
COCOCCn1cc(CN2CCS(=O)(=O)N(Cc3ccc(-c4ccc(OC)cc4)cc3)C(C)C2=O)nn1 (stereo not drawn)	0	0	-2	-1	-1	.	.	.	.	.
Fc1ccc(-c2nc3n(n2)Cc2ccccc2-3)cc1	5.5*	18*	18*	0	4.2*	61*	14*	8.6*	2	16*
Cc1ccc(-n2ncc3c(NCc4cccnc4)ncnc32)cc1C	0	5	0	1	-1	-5	.	.	.	.
COC(=O)[C@]12C[C@H](CC(=O)N3CCOCC3)C(=O)N(Cc3ccccc3)C1=C[C@H](C1CCCC1)O[C@@H]2C	1	-2	-3	.	-1	.	.	.	.	.
O=C(Cn1nnc(-c2ccc3c(c2)OCO3)n1)NCc1ccccc1	0	0	1	0	-1	8	.	.	.	.
Cc1cc(C)n2c(SCC(=O)NC3CCCCC3C)nnc2n1 (stereo not drawn)	0	0	-1	1	-2	3	.	.	.	.
Cc1ccc(-c2nc(CS(=O)CC(=O)NCCN3CCCCCC3)c(C)o2)cc1 (stereo not drawn)	0	-1	-2	0	-1	2	.	.	.	.
COc1ccc(-c2cc(=O)c3ccccc3s2)cc1	6.9*	22*	16*	3	0.9*	94*	17*	11*	2	10*
O=C(Nc1ccc2c(c1)OCCO2)Nc1ccc2c(c1)OCO2	5.4*	22*	9.2*	-1	3.1*	41	14*	6.7*	2	9.1*
O=C(CSc1nnc(-c2ccccc2)n1Cc1ccco1)Nc1ccc(Oc2ccccc2)cc1	-2	1	-4	.	-2	.	.	.	.	.
Cc1nc2cc(NC(=O)N3c4ccccc4CC3C)ccc2o1 (stereo not drawn)	5.2*	6	6.0*	2	1.2*	39	6.8*	4.1*	.	.
O=S(=O)(c1ccc(Br)cc1)n1c(Cc2ccccc2)nc2ccccc21	0	-1	1	-1	-1	2	.	.	.	.
O=C(Nc1nc2ccccc2[nH]1)C1CCCO1 (stereo not drawn)	0	4	-1	1	-2	1	.	.	.	.
CCOC(=O)c1cc(-c2cccc(O)c2)oc1C	6.2*	14*	9.8*	.	3.3*	.	3.8*	3.2*	1	13*
Cc1cccc(C)c1NC(=O)C1(C)CSCC(=O)N1CCc1ccc(O)cc1 (stereo not drawn)	1	-1	1	.	-1	.	.	.	.	.
SMILES	DAX1 inh-1	hgDAF-12 ag	hcDAF-12 act	DAX1 inh-2	ssDAF-12 act	AHR act	DAX1 inh confirm	SF1 mutant ctr	LXR ag	hcDAF12 ag
O=C(Cn1cnc2c(oc3nc4c(cc32)CCCC4)c1=O)Nc1ccccc1	0	3	-1	0	0	6	.	.	.	.
N#CC1=C(N)SC(N)=C(C#N)C1c1ccnc2ccccc12	0	-1	3	0	0	15	.	.	.	.
CC(C)CCn1c(O)c(N=Nc2ccccn2)c2ccccc21	0	1	0	1	-1	30	.	.	.	.
COC(=O)c1ccc2nc(-c3ccc4c(c3)OCO4)cn2c1	10*	17*	7.1*	-3	1.7*	-1	8.9*	0	1	6.4*
CCNC(=O)CSc1nc(-c2ccc(F)cc2)cs1	2	2	-1	-1	-1	1	.	.	.	.
COc1ccc(-c2cc3ccccc3c(=O)o2)cc1	7.7*	25*	12*	.	2.2*	.	13*	6.6*	2	11*
COC(=O)[C@]12C[C@H](CC(=O)NCCC(C)C)C(=O)N(Cc3ccco3)C1=C[C@H](C(C)(C)C)O[C@@H]2C	-1	1	1	.	-1	.	.	.	.	.

From PubChem
